# According to PubChem BioAssay (EPA / NIEHS):
# Activity calls are given as the source filed them. The calls were made as follows: active = hit-call score of the fitted dose curve at least 0.9, where 1 is the maximum; inactive = score below 0.9.
# Molecular target: X-box-binding protein 1 (Homo sapiens) (UniProt P17861)
# Assay: ATG_Xbp1_CIS: Attagene CIS-FACTORIAL HepG2 Assay for human X-box Binding Protein 1 (XBP1) (AID 2282972)
# Details: HepG2 XBP1 cis-element reporter, Attagene multiplex; actives raise or lower the signal
# Experimental: ATG_CIS is a cell-based, multiplexed-readout assay that uses HepG2, a human liver cell line, with measurements taken at 24 hours after chemical dosing in a 24-well plate.ATG_Xbp1_CIS is one of 52 assay component(s) measured or calculated from the ATG_CIS assay. It is designed to make measurements of mRNA induction, a form of inducible reporter, as detected with fluorescence intensity signals by Reverse transcription polymerase chain reaction (RT-PCR) and Capillary electrophoresis technology.Data from the assay component ATG_Xbp1_CIS was analyzed into 1 assay endpoint. This assay endpoint, ATG_Xbp1_CIS, was analyzed with bidirectional fitting relative to DMSO as the negative control and baseline of activity. Using a type of inducible reporter, measures of mRNA for gain or loss-of-signal activity can be used to understand the reporter gene at the transcription factor-level as they relate to the gene XBP1. Furthermore, this assay endpoint can be referred to as a primary readout, because this assay has produced multiple assay endpoints where this one serves a reporter gene function. To generalize the intended target to other relatable targets, this assay endpoint is annotated to the dna binding intended target family, where the subfamily is basic leucine zipper.
# Human liver HepG2 cells are transiently transfected with multiple reporter transcription units (MRTUs) in 6-well plates using FuGene 6 reagent (Roche; 3 ml FuGene/1 mg DNA). The MRTU constructs are regulated by a cis-regulating element (promoter). […] A major difference between the CIS and TRANS system is that in CIS activities of endogenous TFs are measured, whereas the TRANS assay evaluates changes in activities of exogenous, chimeric NR-Gal4 proteins. […] At the end of 24 hour incubation, total RNA was isolated using TriZol reagent (Invitrogen). The isolated RNA is then reverse-transcribed using oligo(dT) primer and Mo-MLV reverse transcriptase (Invitrogen) with DNAse I (Ambion) treatment for 30 min. The one-tenth of the produced cDNA was amplified by PCR using Taq DNA polymerase (Invitrogen) and two reporter sequence-specific primers. The PCR products were fluorescently labeled by primer extension with 6-arboxyfluorescein (6-FAM) 5'-labeled reporter sequence-specific primer (2 min at 95 C, 20 s at 68 C and 10 min at 72 C) and these products were digested with 5U of HpaI (New England Biolabs) for 2h at 37 C. The fragments were purified using Qiaquick PCR columns (Qiagen), analyzed on an ABI 3130xL genetic analyzer (Applied Biosystems) with peak positions identified by using a set of X-rhodamine (ROX)-labeled MapMarker1000 molecular weight standards (BioVentures). The raw capillary electrophoresis data was processed using Attagraph software (Attagene).
# Sequence of X-box-binding protein 1 (Homo sapiens) (P17861 whole entry, looked up): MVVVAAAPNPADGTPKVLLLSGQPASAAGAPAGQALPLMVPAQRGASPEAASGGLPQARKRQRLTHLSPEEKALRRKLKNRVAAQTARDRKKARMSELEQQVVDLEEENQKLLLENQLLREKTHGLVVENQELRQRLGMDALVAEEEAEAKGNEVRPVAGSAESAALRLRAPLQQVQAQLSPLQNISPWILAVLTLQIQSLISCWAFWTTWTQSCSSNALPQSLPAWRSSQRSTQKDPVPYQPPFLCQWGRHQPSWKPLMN
SMILES,outcome,AC50
CCn1nc(Cc2ccccc2)cc1C1CCN(C[C@H]2C[C@H](N(C)[C@@H](C(=O)O)C(C)C)C[C@@H]2c2cccc(F)c2)CC1,inactive,–
CCOC(=O)CC(CC(=O)OCC)(OC(C)=O)C(=O)OCC,inactive,–
CC[C@H](C)C(=O)O[C@H]1C[C@@H](C)C=C2C=C[C@H](C)[C@H](CC[C@@H]3C[C@@H](O)CC(=O)O3)[C@H]21,inactive,–
O=P(OC(CCl)CCl)(OC(CCl)CCl)OC(CCl)CCl,–,100 µM (active)
COCCOCCOCCOC,inactive,–
CNS(=O)(=O)c1cc(C(=O)N2CCC(CCN3C4CCC3CC(n3c(C)nc5ccccc53)C4)(c3cccc(F)c3)CC2)c(Cl)cc1F (stereo not given),inactive,–
C1=CCCC=CCCC=CCC1,inactive,–
CCOC(=O)c1ccc(C2CCC(NC[C@H](O)COc3ccc(O)c(NS(C)(=O)=O)c3)CC2)cc1 (stereo not given in full),–,54.4 µM (active)
Nc1ccc(Nc2ccccc2)cc1,inactive,–
CCc1cc(SCc2sc(-c3ccc(C(F)(F)F)cc3)nc2CN2CCN(c3ccc(OC)cc3)CC2)ccc1OCC(=O)O,–,8.03 µM (active)
CCC(C)(C)C(=O)O[C@H]1C[C@@H](C)C=C2C=C[C@H](C)[C@H](CC[C@@H]3C[C@@H](O)CC(=O)O3)[C@H]21,inactive,–
CCCCCCCCCCCCc1ccccc1,inactive,–
Cc1ccc(O)cc1,inactive,–
O=C1CCC(N2C(=O)c3ccccc3C2=O)C(=O)N1 (stereo not given),inactive,–
COc1cccc(-c2ccc(/C=C\CN3CCCCCC3)cc2Cl)c1,inactive,–
CC/C(=C\C(=N/O)C(N)=O)C(C)[N+](=O)[O-] (stereo not given),inactive,–
O=C1CCCCCN1,inactive,–
CC(C)=CCC/C(C)=C/CO,inactive,–
COC(=O)c1c(Cl)c(Cl)c(C(=O)OC)c(Cl)c1Cl,inactive,–
CCOC(=O)COc1ccc2c(c1)CC(NCC(O)c1cccc(Cl)c1)CC2 (stereo not given),inactive,–

SMILES,outcome,AC50
CC(C)=CCCC(C)=CC=O,inactive,–
COc1ccc2sc(C(=O)Nc3nnn[nH]3)c(OC(C)C)c2c1,–,156 µM (active)
CCOCCO,inactive,–
CCCN(C1CCN(C(=O)C2CCNCC2)CC1)[C@@H]1CCc2ccc(OC)cc2C1,–,153 µM (active)
Cc1ccc(N)cc1O,inactive,–
CCCCCCCCO,inactive,–
O=C(O)CCN(C1(C(=O)NO)CCCC1)S(=O)(=O)c1ccc(Oc2ccc(F)cc2)cc1,inactive,–
O=c1[nH]c2ccc(S(=O)CCN3CCC(Cc4ccc(F)cc4)CC3)cc2o1 (stereo not given),–,71.1 µM (active)
C=CC(=C)CCC=C(C)C,inactive,–
CC1(C)C(=O)N(Br)C(=O)N1Br,inactive,–
Fc1ccccc1[C@@H](F)COC1CCC(Nc2ncnc3[nH]ncc23)CC1 (stereo not given in full),inactive,–
CC(C)(O)c1coc(S(=O)(=O)NC(=O)Nc2c3c(cc4c2CCC4)CCC3)c1,inactive,–
CC1=CC(=O)CC(C)(C)C1,inactive,–
Cn1c(=O)c2c(ncn2C)n(C)c1=O,inactive,–
CC(C)=CCCC(C)CCO (stereo not given),inactive,–
C[C@](N)(Cc1ccc(O)c(O)c1)C(=O)O,inactive,–
Cn1c(=O)cc(Oc2ccc(F)cc2F)c2cnc(NCC(C)(C)O)nc21,inactive,–
Cn1cnc([N+](=O)[O-])c1Sc1ncnc2nc[nH]c12,inactive,–
On1ccccc1=S,inactive,–
O=C(O)c1cccc(N(Cc2cccnc2)c2ccc(OC(F)F)c(OC(F)F)c2)c1,inactive,–
